Pf growth 96h: P. falciparum growth inhibition at 96 hours | Potency, µM (titrated, usually from 28.7 µM), inactives show top-dose activity change, negative = inhibition, actives largely listed as inhibitors | 320,000 compounds, 6.9% hits | P. falciparum luciferase reporter growth, 96 h; further: potency means the concentration at half of the fitted maximal effect; on the % scale 0 is the no-effect control and ±100 the full control effect
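Two parasite generations (96 h, 37 C, 5% CO2) of compound exposure in infected erythrocytes (0.05% parasitemia, 2% hematocrit). Luciferase-reporter P. falciparum; decreased luminescence indicates inhibited growth, aimed at apicoplast-acting delayed death.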
Lassa entry inh: Lassa virus entry inhibition | Potency, µM (series often up to 37.9 µM), for inactives: at the highest dose activity change, negative = inhibition, hits mostly inhibitors | Lassa virus pseudotype entry inhibition, cell reporter | AID 540256 | 300,000 compounds, 1.2% hits; calls by dose curve; tested in HEK293 cells; further: potency means the concentration at half of the fitted maximal effect; on the % scale 0 is the no-effect control and ±100 the full control effect; nearly all actives have a fitted effect of over 50% in size
MARV entry inh: blocks Marburg virus binding to or entry into cells. Marburg virus pseudotyped entry inhibition, cell reporter. Potency, µM (top dose mostly 37.8 µM), for inactives: at the top dose activity change, negative = inhibition, actives largely listed as inhibitors. 300,000 compounds, 1.8% hits. AID 540276; calls by dose curve; tested in HEK293 cells; further: potency means the concentration at half of the fitted maximal effect; on the % scale 0 is the no-effect control and ±100 the full control effect
Cycloheximide cs: counter-screen for Shiga toxin inhibitors: cycloheximide protein synthesis inhibition; cell reporter, cycloheximide protein synthesis inhibition counterscreen; max response, %; 300,000 compounds, 12% hits; in the data active means max response mostly above about 13%, no sharp cut-off; inactive means mostly below about 14%; further: read at 38.3 µM for the half of the compounds with a filed dose; 0% is about no effect
Shiga toxin inh: inhibitors of Shiga toxin in Vero cells; Vero cells, Shiga toxin protein synthesis inhibition reporter; inhibition, % at 38.7 µM; 290,000 compounds, 9.2% hits; AID 2315; in the data active means inhibition mostly above about 28%, no sharp cut-off; inactive means mostly below about 43%; further: 0% is about no effect
Pf growth 48h: inhibits P. falciparum growth in the first generation, 48 h; P. falciparum luciferase growth in erythrocytes, 48 h; Potency, µM (series often up to 28.7 µM), for the others: at the top dose activity change, negative = inhibition, actives largely listed as inhibitors; 310,000 compounds, 5.9% hits; further: potency means the concentration at half of the fitted maximal effect; on the % scale 0 is the no-effect control and ±100 the full control effect
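In quantitative HTS format, infected erythrocytes bearing luciferase-reporter parasites were treated for a single generation at 37 C. Luminescence after adding detection reagent served as the growth measure.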
Active calls of the source: *; [ ] = dose if it differs, or a comment. This is a sample that favours compounds with a hit; in the whole collection about 19% have one here. Unless noted, the call rests on the fitted dose curve; in most records, active means well fitted inhibition curve with a large enough effect; inconclusive means small, poorly fitted or top-dose-only effect, or another doubt; inactive means no such curve, though single readings can be large or run the other way.

Results for COc1ccc(NCc2nc3ccccc3n2CCOc2ccc(C)cc2)cc1 ?
Pf growth 96h: 35%; Lassa entry inh: inconclusive; MARV entry inh: inconclusive; Cycloheximide cs: 28*; Shiga toxin inh: 47*; Pf growth 48h: -1%

How did CC1Sc2ccc(S(=O)(=O)N3CCC(C(=O)NCCc4ccccc4)CC3)cc2NC1=O (stereo not drawn) do in these assays?
Pf growth 96h: inconclusive; Lassa entry inh: inconclusive; MARV entry inh: inconclusive; Cycloheximide cs: 15*; Shiga toxin inh: 6; Pf growth 48h: 12µM*

What do the screens show for `Cc1ccc(CNC(=O)CN2C(=O)C3(OCCCO3)c3ccccc32)cc1`?
Pf growth 96h: 10µM*; Lassa entry inh: 5%; MARV entry inh: 12%; Cycloheximide cs: -3; Shiga toxin inh: -11; Pf growth 48h: -4%

How did O=C(CN1C(=O)c2ccccc2C1=O)N1CCCCC1 do in these assays?
Pf growth 96h: -7%; Lassa entry inh: 3%; MARV entry inh: 17%; Cycloheximide cs: -1; Shiga toxin inh: 7; Pf growth 48h: 14%

How did Cc1cc(C(F)F)n2nc(C(=O)Nc3sc4c(c3C(N)=O)CCC4)nc2n1 do in these assays?
Pf growth 96h: 4.1µM*; Lassa entry inh: -8%; MARV entry inh: inconclusive; Cycloheximide cs: 0; Shiga toxin inh: -16; Pf growth 48h: inconclusive

How did C[C@@H]1NS(=O)(=O)[C@H]2C[C@@H]3C=C[C@]2(O3)[C@H]1OC(=O)c1ccccc1Br do in these assays?
Pf growth 96h: -9%; Pf growth 48h: inconclusive

What do the screens show for `O=C(CSc1nnc(-c2ccccc2Br)o1)Nc1nncs1`?
Pf growth 96h: inconclusive; Lassa entry inh: 7%; MARV entry inh: -12%[46.1 µM]; Cycloheximide cs: 11; Shiga toxin inh: 11; Pf growth 48h: 9%

What do the screens show for `CCCCCC(=O)Nc1sc(C)c(C)c1C#N`?
Pf growth 96h: 49%; Lassa entry inh: inconclusive; MARV entry inh: 3%; Cycloheximide cs: 42*; Shiga toxin inh: active; Pf growth 48h: 39%

Results for COc1ccccc1CNC(=O)c1cnn2c(C(F)F)cc(C)nc12 ?
Pf growth 96h: inconclusive; Lassa entry inh: -15%; MARV entry inh: inconclusive; Cycloheximide cs: -3; Shiga toxin inh: -15

Results for CCCCc1nc2c(c3c1C[C@H](C)OC3)CN(C(=O)C1CCCCC1)CC2 ?
MARV entry inh: -34%[14.2 µM]

What do the screens show for `Cc1ccc(C(=O)NC2CCN(C(=O)NC3CCCCC3)CC2)cc1`?
Pf growth 96h: -23%; Lassa entry inh: 2%; MARV entry inh: inconclusive; Cycloheximide cs: 1; Shiga toxin inh: -1; Pf growth 48h: 10%

How did Clc1ccccc1OCc1nc(-c2ccc(Br)o2)no1 do in these assays?
Pf growth 96h: 3%; Cycloheximide cs: 54*; Shiga toxin inh: 70*

What do the screens show for `CC(=O)c1cccc(NC(=O)CCCN(C)S(=O)(=O)c2ccc(F)cc2)c1`?
Pf growth 96h: inconclusive; Lassa entry inh: -19%[46.1 µM]; MARV entry inh: 9%[46.1 µM]; Cycloheximide cs: 7; Shiga toxin inh: 36; Pf growth 48h: -19%

What do the screens show for `Cc1cccc(NC(=O)N2CCCCCC2)c1`?
Pf growth 96h: inconclusive; Cycloheximide cs: 38*; Shiga toxin inh: 56*; Pf growth 48h: 47%

How did Cc1ccc(OCC(=O)NNC(=S)NC(=O)C2CCCCC2)c(C)c1 do in these assays?
Pf growth 96h: inconclusive; Cycloheximide cs: -2; Shiga toxin inh: -8; Pf growth 48h: 1%

How did COc1ccc(S(=O)(=O)N2CCCCC2)cc1NC(=O)C1CC(=O)N(Cc2ccccc2)C1 (stereo not drawn) do in these assays?
Pf growth 96h: 12µM*; Pf growth 48h: 13µM*

Results for C(=N\Nc1ccccn1)/c1c[nH]c2ccccc12 ?
Pf growth 96h: 1%; Lassa entry inh: -9%[46.1 µM]; MARV entry inh: inconclusive; Cycloheximide cs: 30*; Shiga toxin inh: 89*; Pf growth 48h: 95%

How did COC(=O)CN(c1cc([N+](=O)[O-])ccc1OC)S(C)(=O)=O do in these assays?
Pf growth 96h: 15µM*; Lassa entry inh: -2%; MARV entry inh: -1%[46.1 µM]; Cycloheximide cs: 6; Shiga toxin inh: -4; Pf growth 48h: -8%

Source: PubChem
